# RT RNaseH block: blocks HIV-1 RNase H cleavage of RNA/DNA duplex | P04585 | RT-RNase H RNA/DNA duplex cleavage, fluorescence | inhibition, % at 10 µM | 65,000 tested, 1.9% active | AID 565; in the data active = inhibition above about 50%
# RmlCD inh mix: mixture blocks RmlC and RmlD coupled enzyme activity | AID 1532 | inhibition, % at 5.5 µM | RmlC/RmlD coupled enzyme inhibition, 384-well mixture HTS | 110,000 tested, 0.39% active; in the data active = inhibition above about 30%, passing the limit was not always enough
# RmlCD artifact: shows fluorescent artifact in RmlC/RmlD assay, dose-response counter-screen; calls only; shares compounds with RmlCD inh mix; 360 tested, 96% active; RmlC/RmlD assay fluorescence artifact counter-screen; call rule not given here;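 also: compound alone with no enzyme and no substrates present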
# * = called active by the depositor; i = inactive; . = no result given; + = active, no number. The sample as a whole holds a higher share of hits than the screen did.
SMILES,RT RNaseH block,RmlCD inh mix,RmlCD artifact
CCC(=O)O[C@]1(C(=O)SCF)[C@H](C)C[C@H]2[C@@H]3C[C@H](F)C4=CC(=O)C=C[C@]4(C)[C@@]3(F)[C@@H](O)C[C@@]21C,.,-18,.
COc1cc(-c2nnc(COC(=O)c3c4c(nc5ccccc35)CCCC4)o2)cc(OC)c1OC,.,-10,.
COC(=O)CC(=O)CSc1nc2c(cc1C#N)CCCCC2,3,138*,+
COc1ccc(OCc2nn3c(-c4ccco4)nnc3s2)cc1,-15,-10,.
CCOc1ccc(C2OC34CCCCC3C(C#N)(C#N)C2(C#N)C(=N)O4)cc1OC (configuration not stated),.,+,+
Nc1c(Cl)cc(-c2csc(NC(CO)c3nc4ccccc4n3CCOCCO)n2)cc1Cl (configuration not stated),.,5,.
Cc1cc(C)n(CCc2nc(-c3ccco3)cs2)n1,.,-6,.
COc1cc(C2Nn3c(nnc3-c3ccccc3OC)S2)ccc1O (configuration not stated),.,-6,.
CC[C@@]1(O)C(=O)OCc2c1cc1n(c2=O)Cc2cc3c(CN(C)C)c(O)ccc3nc2-1,.,38*,+
Cn1c(=O)c2c(nc(/C=C/c3cccc(Cl)c3)n2C)n(C)c1=O,.,-126,.
c1c2c(cc3sc(N4CCCCC4)nc13)OCO2,9,.,.
CCOC(=O)c1sc(-c2ccccc2)cc1N,-8,-59,.
NC(=O)c1nn(-c2ccccc2)nc1N,-8,43*,+
CCCCC1=CC2=CC(=O)C(C)(OC(=O)c3ccc(Cl)nc3)C(=O)C2=CO1 (configuration not stated),.,12,.
CCN(CC(=O)N1CCCCCC1)S(=O)(=O)c1ccc(Cl)cc1,-1,-1,.
COc1ccc(S(=O)(=O)N2CCN(Cc3ccccc3)CC2)cc1,-4,6,.
O=C(NCc1ccco1)C1CC(c2ccc(C(F)(F)F)cc2)=NO1 (configuration not stated),.,5,.
C=CCCCCCCCCC(=O)NNC1=CC(=O)CC(C)(C)C1,.,-10,.
COc1ccc(C)cc1NC(=O)c1cnc2scc(C)n2c1=O,-9,47*,+
COc1cccc(-n2c(SCC(N)=O)nc3c([nH]c4ccccc43)c2=O)c1,6,.,.
CCOC(=O)C(CC)(CC)C(=O)/C=C/c1cccc(Br)c1,.,-9,.
Cc1ccc(C(=O)NC(N2CCCC2)C(Cl)(Cl)Cl)cc1 (configuration not stated),.,-8,.
Brc1ccc(C2=NC(Cc3ccccc3)CO2)cc1 (configuration not stated),.,10,.
COc1ccc(NC(=O)c2oc3ccccc3c2NC(=O)c2ccc(OC)c(OC)c2)c(OC)c1,6,.,.
COc1cc2cc(CN(Cc3ccc4c(c3)OCO4)C(=O)c3ccco3)c(=O)[nH]c2cc1OC,.,46*,+
SMILES,RT RNaseH block,RmlCD inh mix,RmlCD artifact
COc1cccc(CN(CC(=O)NC2CCCC2)C(=O)Cn2nnc(-c3cccs3)n2)c1,.,104,.
Cc1ccc(C(=O)CSc2ccccn2)cc1,-9,-14,.
CCOC(=O)c1ccc(NC(=S)Nc2ccccc2N)cc1,.,-9,.
C=CCNC(=O)NC(=O)COC(=O)/C(C#N)=C/c1cc(C)n(CCC(C)C)c1C,.,30*,+
CSc1nc2sc3c(c2c2nnnn12)CCC3,41,.,.
COC(=O)Cc1c(C)c2ccc(OCC(=O)N(C)C)cc2oc1=O,.,31*,+
CCOC(=O)CC(=O)CSc1nc2c(cc1C#N)CCC2,.,80*,+
CCOc1ccccc1-c1nc2c(s1)CCc1onc(-c3ccc(OC)cc3)c1-2,.,-12,.
CC(C)CN(Cc1c(O)ccc2c3c(c(=O)oc12)CCC3)CC(C)C,.,95*,+
N#Cc1c(C(F)(F)F)cc(C2CC2)[nH]c1=O,1,40*,+
CCCCC(=O)Nc1cc(C(=O)NCCc2ccccc2)ccc1Cl,.,-2,.
COc1ccc(NC(=O)c2oc3ccccc3c2NC(=O)COc2ccccc2OC)c(OC)c1,22,104*,+
Clc1ccc(Nc2ccc(-n3ccnc3)nn2)cc1Cl,.,9,.
CCCCCCN(C(=O)CCCCCN1C(=O)NC(c2ccc(Cl)cc2)C(C(=O)OCc2ccccc2)=C1C)C(C(=O)NCCCC)c1ccc(OCC(=O)OC)c(C(=O)OC)c1 (configuration not stated),.,-6,.
OCCN(CCO)c1ncnc2c1sc1nc(N3CCOCC3)c3c(c12)CCCC3,-44,6,.
COc1ccc(N=c2ssnc2Cl)cc1,.,-3,.
CC1CN(S(=O)(=O)c2cccc(-c3cn4cccnc4n3)c2)CC(C)O1 (configuration not stated),0,.,.
Cc1c(O)c(CN2CCCC(C)C2)cc2c3c(c(=O)oc12)CCC3 (configuration not stated),2,.,.
Cc1ccc(/C=c2\sc3nc(-c4ccco4)nn3c2=O)o1,30,-12,.
CCCNc1nc(-c2cc(-c3ccc(Cl)cc3)on2)cc(C(C)C)n1,.,-14,.
NC(=O)CC(NC(=O)c1ccccc1)c1ccc(NCCc2ccc(Cl)cc2)c([N+](=O)[O-])c1 (configuration not stated),.,7,.
Cc1cc(=O)oc2c(CN(CC(C)C)CC(C)C)c(O)ccc12,.,105*,+
C=CCN1c2ccccc2[C@]23C[C@@H](C(=O)OC)N(C(=O)NCCC)C2=NC(C(=O)OC)=C(C(=O)OC)[C@H]13,.,9,.
CCNC(=O)NC(=O)COC(=O)c1ccccc1SCC(=O)NC(=O)NCC,4,+,+
Cn1c(/C=N/n2cnnc2)nc2ccccc21,-15,44*,+
SMILES,RT RNaseH block,RmlCD inh mix,RmlCD artifact
COc1ccccc1CNC(=O)C1CC(c2ccccc2[N+](=O)[O-])=NO1 (configuration not stated),.,-15,.
COc1ccc(C2SCC(=O)Nc3c2c(=O)[nH]n3C2CCCCCC2)cc1 (configuration not stated),-1,25,.
CC1CCCN(CCCNC(=O)c2coc3nc4ccccc4nc23)C1 (configuration not stated),15,140*,+
c1ccc(CNCc2ccc3c(c2)OCO3)nc1,.,12,.
CCCCCCc1cc2cc(-c3nnc(-c4ccccc4OC)o3)c(=O)oc2cc1O,.,181*,+
O=C(Nc1sc2c(c1C(=O)NC1CC1)CCCCCC2)c1ccco1,29,+,+
O=S(=O)(c1ccc(N2CCC(c3ccc(Cl)cc3)=N2)cc1)N(CCO)CCO,.,40*,+
Cc1cccc(OCC(=O)Nc2nonc2NC(=O)COc2cccc(C)c2)c1,.,-16,.
CN1CCc2c(sc3c2C(=O)NC(c2ccco2)N3)C1 (configuration not stated),0,7,.
COC(=O)Cc1c(C)c2ccc(OCC(C)=O)c(C)c2oc1=O,-1,8,.
CNC(=O)ON(C(=O)NC)C1N(C)C(=S)SC1(C)C (configuration not stated),25,9,.
CN(C)CCCNS(=O)(=O)c1ccc(N2CCC(c3ccc(Cl)cc3)=N2)cc1,.,93*,+
C=CC1=C2C=C(C3CC3)N(CCCN(CC)CC)C=C2C(=O)C(C)(OC(=O)c2ccco2)C1=O (configuration not stated),.,-11,.
C=CCn1c2ccccc2c2nnc(SCN3C(=O)c4ccccc4C3=O)nc21,-22,50*,i
O=C(CSc1nc2ccccc2s1)Nc1nccs1,.,14,.
COC(=O)c1ccc(Cn2nnc3c(sc4nc(N5CCOCC5)c5c(c43)CCCC5)c2=O)o1,1,.,.
CC(C)Cc1cc(C(=O)N2CCN(C(c3ccccc3)c3ccccc3)CC2)no1,.,5,.
COCCN(C(=O)CSc1nnc(Nc2ccccc2F)s1)c1c(N)n(Cc2ccccc2)c(=O)[nH]c1=O,.,7,.
COCCN(CCOC)C(=O)c1cc2c(=O)n3ccccc3nc2s1,7,115*,+
CCc1ccccc1NC1=NCC(=O)N1Cc1ccccc1,-30,4,.
